Structures are written as SMILES. The panel holds about 83,000 compounds, 20% with a hit somewhere; the sample as a whole holds those more often.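 Method: cells in 96-well plates; compound added at one concentration; 48 h incubation; percent growth measured; values under 10 scored active.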 Values without a mark were called inactive. Activity calls are given as the source filed them.

The subject of the assay is SF-295 CNS. Nature of the assay: NCI-60 one-dose screen, 48 h (100 = growth as untreated, 0 = no growth, -100 = all killed). The following applies: 10 µM unless noted.
Regarding `CCOc1cc2ncc(C#N)c(Nc3ccc(F)c(Cl)c3)c2cc1NC(=O)/C=C/CN(C)C`, the growth is 9.82% (active).

On to `CCN(CC)CCNC(=O)c1c(C)[nH]c(/C=C2\C(=O)Nc3ccc(F)cc32)c1C`, for which the growth is 67.3%.

With `COc1ccc2c(CCC(c3ccccc3)c3ccccc3)c3[n+](cc2c1OC)CCc1cc2c(cc1-3)OCO2`, the growth is -15.8% (active).

Take `C[C@@H](Oc1cc(-n2cnc3ccc(CN4CCN(C)CC4)cc32)sc1C(N)=O)c1ccccc1C(F)(F)F`: the growth was 32.7%.

For `CC(C)=CCc1cc2c(cc1O)C1=C(C(=O)C3=C(NCCS3(=O)=O)C1=O)C(C=C(C)C)O2` (centres undefined), the growth is 91.7%.

Take `CC(N)C(Cc1ccc(Cl)cc1)c1ccc(Cl)cc1` (centres undefined): the growth was 84.9%.

On to `Clc1nc(Cl)c2ncn(CC#CCn3cnc4c(Cl)nc(Cl)nc43)c2n1`, for which the growth was 5.67% (active).

For `O=C(Cc1ccc(-c2ccc(OCCN3CCOCC3)cc2)cn1)NCc1ccccc1`, the growth is 11.7%.

As for `Cc1nc(NC(=O)N2CCC[C@H]2C(N)=O)sc1-c1ccnc(C(C)(C)C(F)(F)F)c1`, the growth is 32.8%.

In the case of `COc1ccc2c(CCCc3ccc(Cl)cc3Cl)c3[n+](cc2c1OC)CCc1cc2c(cc1-3)OCO2`, the growth is -19.3% (active).

As to `Cc1c(Cn2c(C)nc3c(C(=O)O)cc(N4CCOCC4)cc32)cccc1C(F)(F)F`, the growth was 75.1%.

Turning to `COc1cc2nccc(Oc3ccc(NC(=O)C4(C(=O)Nc5ccc(F)cc5)CC4)cc3)c2cc1OC`, the growth is -8.99% (active).

For the compound `C=CCCCC(=O)CCC(=O)OCC1O[C@@H](O[C@@H]2C(O)[C@@H](OC(C)=O)C(C)O[C@H]2O[C@H](CC=C)CCCCC)C(O)[C@@H](OC(=O)/C(C)=C/C)[C@@H]1OC(=O)/C=C/c1ccccc1` (some centres undefined), the growth was -11.9% (active).

`O=c1[nH]ccc2c(S(=O)(=O)N3CCCNCC3)cccc12`: the growth is 74.5%.

Take `CC1(C=O)NC(=O)NC1=O` (centres undefined): the growth is 103%.

Regarding `Cc1ccc(NC(=O)c2ccc(CN3CC[C@H](N(C)C)C3)c(C(F)(F)F)c2)cc1Nc1nccc(-c2cncnc2)n1`, the growth was -43.9% (active).

For `O=C(Nc1cccc(Cl)c1)Nc1ncc(CCNc2ncnc3ccsc23)s1`, the growth is 20%.

As to `Cn1ccnc1C(=O)/C=C/c1ccc(CC(=O)Nc2ccc(Br)cc2)cc1`, the growth was 19.4%.

For `CNC(=O)c1nn(C)c2c1C(C)(C)Cc1cnc(Nc3ccc(N4CCN(C)CC4)cc3)nc1-2`, the growth was 15.3%.

As for `COc1cccc2cc(-c3nc(C4CCC(C(=O)O)CC4)n4ncnc(N)c34)[nH]c12` (centres undefined), the growth is -31.2% (active).

With `CNc1ncc2cc(-c3cc(NC(=O)NCCC(C)(C)C)c(F)cc3C)c(C)nc2n1`, the growth was 25.5%.

In the case of `Cc1cc(C(=O)Nc2cc(Oc3ccc4nc(NC(=O)C5CC5)cn4n3)ccc2C)n(C)n1`, the growth is 52.5%.

`O=C(Cc1ccc(/C=C/C(=O)c2ncc[nH]2)cc1)Nc1ccc(Br)cc1`: the growth is 26.9%.

On to `CCc1ccc(C2=C(O)C(=O)C(c3ccc(CC)cc3)=C(O)C2=O)cc1`, for which the growth is -27.2% (active).

With `CNC(=O)c1cccc2cc(Oc3ccnc4cc(OCC5(N)CC5)c(OC)cc34)ccc12`, the growth was 58.4%.

For the compound `CCCCN1CCCC[C@@H]1C(=O)N[C@H](C(=O)N(C)[C@H](CCc1nc(C(=O)N[C@@H](Cc2ccccc2)C[C@H](C)C(=O)OC)cs1)C(C)C)C(C)C`, the growth was 49.4%.

`COc1cnc2c(c1)C(=O)c1c-2n(CCCN2CCC(N)CC2)c(=O)c2cc([N+](=O)[O-])ccc12`: the growth is 24.2%.

As to `C=CC(=O)Nc1cc2c(Nc3ccc(F)c(Cl)c3)ncnc2cc1OCCCN1CCOCC1`, the growth is 53.4%.

With `NC(=O)c1c(OCc2c(F)cc(Br)cc2F)nsc1NC(=O)NCCCCN1CCCC1`, the growth is -81% (active).

`CCc1nc2ccc(Cc3ccc(C(=O)NO)cc3)cc2c(=O)n1CCc1ccccc1`: the growth is -79.1% (active).

On to `Cc1cc(N(CCNc2ccnc3cc(Cl)ccc23)Cc2ccc3c(c2)OCO3)nc(N2CCN(C)CC2)n1`, for which the growth is -66.4% (active).

Regarding `Cc1ccc2oc(=O)cc(-c3cc(-c4cc5ccccc5oc4=O)nc(N)c3C#N)c2c1`, the growth was 63.4%.

With `Cc1[nH]c(/C=C2\C(=O)Nc3ccc(F)cc32)c(C)c1C(=O)NC[C@H](O)CN1CCOCC1`, the growth was 64%.

For `O=C(Nc1cn[nH]c1-c1nc2ccc(CN3CCOCC3)cc2[nH]1)NC1CC1`, the growth was -10.5% (active).

With `O=C1CSC(c2c(F)cccc2Cl)N1NC(=O)C(O)(c1ccccc1)c1ccccc1` (centres undefined), the growth is 94.3%.

For the compound `O=C1C=CC2(NN=C(c3ccccc3)N2c2cccc(Cl)c2)C(Cl)=C1` (centres undefined), the growth was 76.7%.

As to `Cc1ccc(N=C2CSc3nnc(-c4csc5c4CCCC5)n3N2)cc1`, the growth was -6.51% (active).

In the case of `Cc1cc(-c2cc(OC(=O)c3ccccc3)ccc2Cl)cc2nnc(Nc3ccc(OCCN4CCCC4)cc3)nc12`, the growth is 92.7%.

`Cc1cc(O)cc(-c2c(-c3ccnc(-c4cccnc4)c3)cnn2C)c1`: the growth is 59.2%.

Values taken from PubChem BioAssay (NCI).
